Columns and labels:
Experiment in all cases: PBM binding z-score (relative to random genomic background probes); higher = stronger binding; sequences stand for … in GC…GCGATTGACAGCGTAGAATGAAGG
[1] = tested on: PPARg:RXRa IVT, anti-PPARg (NR concentration 270 nM, RXRa partner concentration 90 nM)
In short: (§1)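 For binding z-scores, the reference was random background probes on custom Agilent 4×180K protein-binding microarrays. These arrays were incubated 1 h with ligand-free nuclear receptor dimers in PBS pH 7.4, 2% milk, 0.02% Triton X-100, 1 mM DTT, 0.2 mg/mL BSA and 0.4 mg/ml salmon testes DNA. Fluorescence was scanned after antibody detection of each partner (one per run) and regression-normalized.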

[2] = tested on: PPARg DBDmut:RXRa IVT, anti-PPARg (DBD mutation: PPARg1 K132A/R137A, NR concentration 270 nM, RXRa partner concentration 90 nM)
In short: as §1

[3] = tested on: PPARg DBDmut IVT, anti-PPARg (DBD mutation: PPARg1 K132A/R137A, NR concentration 270 nM)
In short: as §1

[4] = tested on: PPARg homodimer (NR concentration 180 nM)
In short: as §1

[5] = tested on: PXR:RXRa (NR concentration 270 nM, RXRa partner concentration 90 nM)
In short: as §1

[6] = tested on: PXR homodimer (NR concentration 270 nM)
In short: as §1

[7] = tested on: RARa:RXR (NR concentration 270 nM, RXRa partner concentration 90 nM)
In short: as §1

[8] = tested on: RARa homodimer (NR concentration 270 nM)
In short: as §1

[9] = tested on: RARb:RXRa (NR concentration 270 nM, RXRa partner concentration 90 nM)
In short: as §1

[10] = tested on: RARb homodimer (NR concentration 270 nM)
In short: as §1

[11] = tested on: RARg:RXRa (NR concentration 270 nM, RXRa partner concentration 90 nM)
In short: as §1

[12] = tested on: RARg homodimer (NR concentration 270 nM)
In short: as §1

[13] = tested on: RXRa DBDmut IVT, anti-RXR (DBD mutation: RXRa K156A/R161A, NR concentration 90 nM)
In short: as §1

[14] = tested on: RXRa homodimer (NR concentration 180 nM)
In short: as §1

[15] = tested on: THRa:RXRa (NR concentration 90 nM, RXRa partner concentration 90 nM)
In short: as §1

[16] = tested on: THRa homodimer (NR concentration 90 nM)
In short: as §1

[17] = tested on: VDR homodimer (NR concentration 270 nM)
In short: as §1

| Sequence | PBM binding z-score [1] | PBM binding z-score [2] | PBM binding z-score [3] | PBM binding z-score [4] | PBM binding z-score [5] | PBM binding z-score [6] | PBM binding z-score [7] | PBM binding z-score [8] | PBM binding z-score [9] | PBM binding z-score [10] | PBM binding z-score [11] | PBM binding z-score [12] | PBM binding z-score [13] | PBM binding z-score [14] | PBM binding z-score [15] | PBM binding z-score [16] | PBM binding z-score [17] |
| --- | --- | --- | --- | --- | --- | --- | --- | --- | --- | --- | --- | --- | --- | --- | --- | --- | --- |
| CCGACTGGGGCAAGGTCACCATAACGCACAGCCA | 4.62 | 0.00337 | -0.825 | 2.64 | 3.25 | 0.544 | 3.76 | 0.752 | 4.25 | 4.23 | 4.32 | 4.45 | 0.549 | 4.37 | 3.66 | 2.7 | 2.02 |
| CCTAGCAGGCCAATCTAGGTCACTCAAGGCTTGA | 5.19 | -0.0838 | -0.865 | 0.707 | 1.51 | -0.261 | 1.37 | -0.161 | 2.02 | 2.68 | 1.5 | 1.85 | 0.439 | 0.64 | 4.18 | 1.57 | 0.1 |
| AGAATGAGATTACCAAAGATCAGGGAAACGCTTG | -0.595 | 0.561 | 0.0997 | -0.0322 | -0.245 | -0.0511 | -0.182 | -0.0131 | -0.301 | -0.938 | 0.145 | 0.36 | -0.574 | 0.178 | -0.261 | -0.869 | -0.177 |
| CCTACTGGGCCGTTCAGAGGTCATTGATCATATG | 2.34 | -0.522 | -0.314 | 1.94 | 4.75 | 2.25 | 4.52 | 0.491 | 2.7 | 3.78 | 3.7 | 2.47 | 0.516 | 3.46 | 2.86 | 1.42 | 2.97 |
| AGTCAAAGTTGAGGACGAGGTAACGTAAAGCACG | 0.639 | 0.307 | -0.0552 | 0.137 | 0.261 | -0.0592 | 0.951 | 0.0325 | 1.46 | 1.01 | 1.38 | 1.24 | -0.405 | 0.856 | 3.3 | 1.96 | 0.344 |
| CCTGCGAGGTCATGGTCAGCTAATCTACAGTATG | 4.21 | 2.09 | 1.64 | 4.94 | 5.39 | 1.06 | 5.88 | 1.08 | 5.01 | 4.02 | 6.42 | 6.15 | 4.26 | 7.05 | 4.34 | 3.39 | 3.95 |
| AATACAAGGTCATCGTAGGCCAGAGTACGCACAG | 4.7 | 0.979 | 1.37 | 2.81 | 4.87 | 2.13 | 4.63 | 1.33 | 5.15 | 4.19 | 6.21 | 6.23 | 3.94 | 6.37 | 4.47 | 2.74 | 4.03 |
| TCTTGTAGATCAACAGGAGGTTAATAAAGATCGA | 0.851 | 0.688 | 0.752 | 0.0813 | 0.776 | -0.162 | 1.23 | 0.176 | 0.533 | 0.497 | 0.776 | 0.301 | 0.161 | 1.03 | 0.904 | -0.0853 | -0.179 |
